Test [1] deals with T1, Muscle, skeletal receptor tyrosine-protein kinase (Homo sapiens) (UniProt O15146).
T1 sequence (whole entry): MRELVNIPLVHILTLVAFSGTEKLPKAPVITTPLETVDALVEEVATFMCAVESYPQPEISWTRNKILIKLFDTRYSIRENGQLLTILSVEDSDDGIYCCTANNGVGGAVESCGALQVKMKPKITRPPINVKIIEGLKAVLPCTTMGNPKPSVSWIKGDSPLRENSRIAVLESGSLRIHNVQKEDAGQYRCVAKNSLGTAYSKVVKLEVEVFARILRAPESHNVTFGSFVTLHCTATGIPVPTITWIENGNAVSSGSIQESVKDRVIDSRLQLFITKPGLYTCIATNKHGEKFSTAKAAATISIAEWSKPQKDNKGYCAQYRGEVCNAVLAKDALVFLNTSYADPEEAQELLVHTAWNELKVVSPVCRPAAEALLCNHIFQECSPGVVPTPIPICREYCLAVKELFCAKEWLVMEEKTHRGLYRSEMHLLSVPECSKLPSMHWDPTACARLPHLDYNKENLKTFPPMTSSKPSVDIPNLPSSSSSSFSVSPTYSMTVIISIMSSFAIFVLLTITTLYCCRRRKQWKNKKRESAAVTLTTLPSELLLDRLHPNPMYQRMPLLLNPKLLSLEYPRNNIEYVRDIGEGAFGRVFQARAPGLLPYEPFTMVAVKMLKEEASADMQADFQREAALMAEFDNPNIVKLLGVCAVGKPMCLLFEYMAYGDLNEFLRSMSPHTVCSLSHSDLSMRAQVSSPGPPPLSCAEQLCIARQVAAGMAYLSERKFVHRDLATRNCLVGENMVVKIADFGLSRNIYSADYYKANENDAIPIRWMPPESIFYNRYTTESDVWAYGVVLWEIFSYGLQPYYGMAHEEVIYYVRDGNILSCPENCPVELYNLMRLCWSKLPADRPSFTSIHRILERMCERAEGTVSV
To be noted: at 1 µM.

Test [2] deals with T1, Muscle, skeletal receptor tyrosine-protein kinase (Homo sapiens). To be noted: at 10 µM.
Test [3] concerns the target T2, Serine/threonine-protein kinase Nek11 (Homo sapiens) (UniProt Q8NG66).
T2 sequence (whole entry): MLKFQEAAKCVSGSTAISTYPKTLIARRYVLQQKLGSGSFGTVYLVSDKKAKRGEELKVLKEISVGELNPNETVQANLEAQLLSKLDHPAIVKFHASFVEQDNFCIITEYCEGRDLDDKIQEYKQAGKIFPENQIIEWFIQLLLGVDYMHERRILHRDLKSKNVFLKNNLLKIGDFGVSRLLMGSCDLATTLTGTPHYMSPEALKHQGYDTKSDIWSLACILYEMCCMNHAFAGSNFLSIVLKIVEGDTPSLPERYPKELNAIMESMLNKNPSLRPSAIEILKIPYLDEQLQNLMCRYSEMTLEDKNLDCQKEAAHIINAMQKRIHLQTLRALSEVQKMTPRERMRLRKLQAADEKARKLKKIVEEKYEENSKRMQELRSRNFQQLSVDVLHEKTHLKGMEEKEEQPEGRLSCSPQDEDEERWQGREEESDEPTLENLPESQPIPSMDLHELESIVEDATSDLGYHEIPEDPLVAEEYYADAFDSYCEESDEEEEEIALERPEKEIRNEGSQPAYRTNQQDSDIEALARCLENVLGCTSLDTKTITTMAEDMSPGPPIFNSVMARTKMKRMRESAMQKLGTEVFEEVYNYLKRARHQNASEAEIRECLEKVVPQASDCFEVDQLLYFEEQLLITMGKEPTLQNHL
To be noted: at 1 µM.

Test [4] addresses T2, Serine/threonine-protein kinase Nek11 (Homo sapiens). To be noted: at 10 µM.
Test [5] has as its target T3, Serine/threonine-protein kinase Nek2 (Homo sapiens) (UniProt P51955).
T3 sequence (whole entry): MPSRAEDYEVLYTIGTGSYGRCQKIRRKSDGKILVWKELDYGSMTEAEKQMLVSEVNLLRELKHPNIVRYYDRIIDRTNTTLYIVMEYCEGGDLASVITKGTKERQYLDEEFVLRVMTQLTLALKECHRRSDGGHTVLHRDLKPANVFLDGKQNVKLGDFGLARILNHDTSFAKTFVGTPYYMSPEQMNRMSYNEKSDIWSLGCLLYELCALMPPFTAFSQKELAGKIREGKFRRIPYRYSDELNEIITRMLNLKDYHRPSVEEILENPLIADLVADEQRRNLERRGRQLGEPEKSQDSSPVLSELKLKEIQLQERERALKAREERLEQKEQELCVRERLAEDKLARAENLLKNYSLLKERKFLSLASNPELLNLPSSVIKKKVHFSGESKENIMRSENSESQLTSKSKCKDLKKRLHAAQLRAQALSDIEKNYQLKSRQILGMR
To be noted: at 1 µM.

Test [6] addresses T3, Serine/threonine-protein kinase Nek2 (Homo sapiens). The conditions noted are these: at 10 µM.
In test [7] the target is T4, Serine/threonine-protein kinase Nek3 (Homo sapiens) (UniProt P51956).
T4 sequence (whole entry): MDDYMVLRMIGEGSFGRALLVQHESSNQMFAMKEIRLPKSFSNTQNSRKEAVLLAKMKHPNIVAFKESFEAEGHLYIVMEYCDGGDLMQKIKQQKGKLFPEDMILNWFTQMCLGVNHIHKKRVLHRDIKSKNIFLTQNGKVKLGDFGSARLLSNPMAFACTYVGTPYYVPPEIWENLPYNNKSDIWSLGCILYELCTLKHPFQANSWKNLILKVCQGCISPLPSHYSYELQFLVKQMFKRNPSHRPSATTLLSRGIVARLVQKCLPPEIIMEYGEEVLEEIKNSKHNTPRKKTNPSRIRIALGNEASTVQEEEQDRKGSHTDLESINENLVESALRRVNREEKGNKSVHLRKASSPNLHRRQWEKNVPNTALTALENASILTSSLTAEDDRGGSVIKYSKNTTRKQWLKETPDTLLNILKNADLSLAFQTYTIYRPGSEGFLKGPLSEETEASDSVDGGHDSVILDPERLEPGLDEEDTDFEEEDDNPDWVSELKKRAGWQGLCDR
The conditions noted are these: at 1 µM.

Test [8] addresses T4, Serine/threonine-protein kinase Nek3 (Homo sapiens). The conditions noted are these: at 10 µM.
The target in test [9] is Serine/threonine-protein kinase tousled-like 2 (Homo sapiens) (UniProt Q86UE8). To be noted: at 1 µM.
Sequence of Serine/threonine-protein kinase tousled-like 2 (Homo sapiens) (Q86UE8 whole entry, looked up): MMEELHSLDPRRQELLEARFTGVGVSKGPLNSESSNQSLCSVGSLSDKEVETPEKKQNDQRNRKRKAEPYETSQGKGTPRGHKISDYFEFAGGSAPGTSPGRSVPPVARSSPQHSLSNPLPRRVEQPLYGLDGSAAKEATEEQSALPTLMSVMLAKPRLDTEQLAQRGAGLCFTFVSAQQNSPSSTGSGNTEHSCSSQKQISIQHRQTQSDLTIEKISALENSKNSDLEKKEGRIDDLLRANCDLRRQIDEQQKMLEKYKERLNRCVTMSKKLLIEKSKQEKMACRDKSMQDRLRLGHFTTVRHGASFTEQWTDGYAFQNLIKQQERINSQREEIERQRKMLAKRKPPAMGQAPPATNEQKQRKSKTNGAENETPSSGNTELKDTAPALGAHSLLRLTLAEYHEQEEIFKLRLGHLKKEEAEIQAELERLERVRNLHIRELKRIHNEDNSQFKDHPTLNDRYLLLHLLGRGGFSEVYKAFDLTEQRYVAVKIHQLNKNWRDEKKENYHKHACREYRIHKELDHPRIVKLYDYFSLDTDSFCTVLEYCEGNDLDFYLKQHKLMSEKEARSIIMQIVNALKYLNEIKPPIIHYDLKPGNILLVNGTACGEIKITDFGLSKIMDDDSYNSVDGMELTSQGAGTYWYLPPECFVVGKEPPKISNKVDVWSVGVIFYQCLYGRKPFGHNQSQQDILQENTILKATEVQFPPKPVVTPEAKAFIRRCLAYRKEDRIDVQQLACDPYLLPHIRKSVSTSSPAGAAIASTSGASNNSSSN
The target is the same in test [10]. To be noted: at 10 µM.
Test [11] deals with T5, Testis-specific serine/threonine-protein kinase 1 (Homo sapiens) (UniProt Q9BXA7).
T5 sequence (whole entry): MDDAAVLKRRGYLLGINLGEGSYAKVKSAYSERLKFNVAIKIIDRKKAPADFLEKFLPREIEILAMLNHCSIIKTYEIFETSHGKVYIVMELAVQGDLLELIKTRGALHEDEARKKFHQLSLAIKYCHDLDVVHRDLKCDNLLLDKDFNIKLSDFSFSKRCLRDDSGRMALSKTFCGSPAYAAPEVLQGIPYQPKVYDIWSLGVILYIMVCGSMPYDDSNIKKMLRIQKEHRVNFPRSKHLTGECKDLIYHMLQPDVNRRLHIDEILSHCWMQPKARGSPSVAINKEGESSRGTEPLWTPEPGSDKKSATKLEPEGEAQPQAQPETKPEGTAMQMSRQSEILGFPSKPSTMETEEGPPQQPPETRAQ
The conditions noted are these: at 1 µM.

Test [12] deals with T5, Testis-specific serine/threonine-protein kinase 1 (Homo sapiens). To be noted: at 10 µM.
The target of test [13] is T6, Testis-specific serine/threonine-protein kinase 2 (Homo sapiens) (UniProt Q96PF2).
T6 sequence (whole entry): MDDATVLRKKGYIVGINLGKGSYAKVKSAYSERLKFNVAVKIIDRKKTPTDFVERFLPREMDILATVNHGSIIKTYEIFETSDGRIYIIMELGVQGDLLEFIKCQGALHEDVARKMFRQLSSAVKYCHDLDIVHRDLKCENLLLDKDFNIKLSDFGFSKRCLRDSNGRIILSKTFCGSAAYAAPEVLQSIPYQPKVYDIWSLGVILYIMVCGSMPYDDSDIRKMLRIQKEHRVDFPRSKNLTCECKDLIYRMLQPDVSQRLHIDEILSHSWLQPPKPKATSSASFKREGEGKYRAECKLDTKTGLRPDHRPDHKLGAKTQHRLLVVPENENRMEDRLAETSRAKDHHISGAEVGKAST
The conditions noted are these: at 10 µM.

The target of test [14] is T7, Tyrosine-protein kinase Tec (Homo sapiens) (UniProt P42680).
T7 sequence (whole entry): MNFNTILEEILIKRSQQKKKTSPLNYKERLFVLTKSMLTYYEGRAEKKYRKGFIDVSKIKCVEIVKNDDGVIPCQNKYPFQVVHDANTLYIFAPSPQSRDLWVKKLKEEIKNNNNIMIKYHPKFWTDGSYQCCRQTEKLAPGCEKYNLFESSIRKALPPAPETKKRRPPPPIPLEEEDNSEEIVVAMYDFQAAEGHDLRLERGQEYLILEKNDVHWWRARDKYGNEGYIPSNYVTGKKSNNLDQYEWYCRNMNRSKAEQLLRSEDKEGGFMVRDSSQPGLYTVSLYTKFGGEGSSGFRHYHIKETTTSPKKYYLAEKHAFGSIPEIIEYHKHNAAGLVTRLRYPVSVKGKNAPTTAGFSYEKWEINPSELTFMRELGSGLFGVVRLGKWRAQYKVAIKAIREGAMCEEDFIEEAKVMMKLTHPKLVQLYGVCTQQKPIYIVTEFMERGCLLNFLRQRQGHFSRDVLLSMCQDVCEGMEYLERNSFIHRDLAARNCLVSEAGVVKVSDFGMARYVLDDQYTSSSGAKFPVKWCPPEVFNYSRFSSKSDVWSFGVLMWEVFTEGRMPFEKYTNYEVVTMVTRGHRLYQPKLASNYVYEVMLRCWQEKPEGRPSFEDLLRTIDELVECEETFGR
To be noted: at 1 µM.

Test [15] deals with T7, Tyrosine-protein kinase Tec (Homo sapiens). To be noted: at 10 µM.
Test [16] addresses Angiopoietin-1 receptor (Homo sapiens) (UniProt Q02763). To be noted: at 1 µM.
Test [17] has the same target. The conditions noted are these: at 10 µM.
The target in test [18] is High affinity nerve growth factor receptor (Homo sapiens) (UniProt P04629). To be noted: at 1 µM.
Sequence of High affinity nerve growth factor receptor (Homo sapiens) (P04629 33-796 limits assumed): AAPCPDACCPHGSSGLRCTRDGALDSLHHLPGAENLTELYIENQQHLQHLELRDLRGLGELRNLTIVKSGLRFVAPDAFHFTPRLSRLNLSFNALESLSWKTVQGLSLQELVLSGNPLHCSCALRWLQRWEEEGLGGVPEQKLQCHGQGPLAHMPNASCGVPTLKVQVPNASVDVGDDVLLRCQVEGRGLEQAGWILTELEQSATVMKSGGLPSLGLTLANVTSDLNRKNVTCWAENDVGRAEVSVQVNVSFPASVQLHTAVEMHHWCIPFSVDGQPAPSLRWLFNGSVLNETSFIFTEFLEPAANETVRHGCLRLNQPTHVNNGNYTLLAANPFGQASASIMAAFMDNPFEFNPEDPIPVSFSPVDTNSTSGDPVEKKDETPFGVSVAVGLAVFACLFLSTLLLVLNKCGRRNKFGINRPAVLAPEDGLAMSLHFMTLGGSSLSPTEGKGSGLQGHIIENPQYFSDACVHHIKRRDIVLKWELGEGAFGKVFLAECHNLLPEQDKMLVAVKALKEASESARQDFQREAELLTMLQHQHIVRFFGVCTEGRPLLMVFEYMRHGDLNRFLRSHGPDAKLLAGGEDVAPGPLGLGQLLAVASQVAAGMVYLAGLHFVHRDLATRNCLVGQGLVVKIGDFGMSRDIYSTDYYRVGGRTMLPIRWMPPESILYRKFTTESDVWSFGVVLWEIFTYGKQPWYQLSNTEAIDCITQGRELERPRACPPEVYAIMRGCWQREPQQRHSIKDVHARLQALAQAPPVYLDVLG
Test [19] shares this target. To be noted: at 10 µM.
Test [20] concerns the target BDNF/NT-3 growth factors receptor (Homo sapiens) (UniProt Q16620). The conditions noted are these: at 1 µM.

The values that follow come from ChEMBL document CHEMBL2218924, “A broad activity screen in support of a chemogenomic map for kinase signalling research and drug discovery” (Biochem J, 2013).

Sequence of Angiopoietin-1 receptor (Homo sapiens) (Q02763 whole entry): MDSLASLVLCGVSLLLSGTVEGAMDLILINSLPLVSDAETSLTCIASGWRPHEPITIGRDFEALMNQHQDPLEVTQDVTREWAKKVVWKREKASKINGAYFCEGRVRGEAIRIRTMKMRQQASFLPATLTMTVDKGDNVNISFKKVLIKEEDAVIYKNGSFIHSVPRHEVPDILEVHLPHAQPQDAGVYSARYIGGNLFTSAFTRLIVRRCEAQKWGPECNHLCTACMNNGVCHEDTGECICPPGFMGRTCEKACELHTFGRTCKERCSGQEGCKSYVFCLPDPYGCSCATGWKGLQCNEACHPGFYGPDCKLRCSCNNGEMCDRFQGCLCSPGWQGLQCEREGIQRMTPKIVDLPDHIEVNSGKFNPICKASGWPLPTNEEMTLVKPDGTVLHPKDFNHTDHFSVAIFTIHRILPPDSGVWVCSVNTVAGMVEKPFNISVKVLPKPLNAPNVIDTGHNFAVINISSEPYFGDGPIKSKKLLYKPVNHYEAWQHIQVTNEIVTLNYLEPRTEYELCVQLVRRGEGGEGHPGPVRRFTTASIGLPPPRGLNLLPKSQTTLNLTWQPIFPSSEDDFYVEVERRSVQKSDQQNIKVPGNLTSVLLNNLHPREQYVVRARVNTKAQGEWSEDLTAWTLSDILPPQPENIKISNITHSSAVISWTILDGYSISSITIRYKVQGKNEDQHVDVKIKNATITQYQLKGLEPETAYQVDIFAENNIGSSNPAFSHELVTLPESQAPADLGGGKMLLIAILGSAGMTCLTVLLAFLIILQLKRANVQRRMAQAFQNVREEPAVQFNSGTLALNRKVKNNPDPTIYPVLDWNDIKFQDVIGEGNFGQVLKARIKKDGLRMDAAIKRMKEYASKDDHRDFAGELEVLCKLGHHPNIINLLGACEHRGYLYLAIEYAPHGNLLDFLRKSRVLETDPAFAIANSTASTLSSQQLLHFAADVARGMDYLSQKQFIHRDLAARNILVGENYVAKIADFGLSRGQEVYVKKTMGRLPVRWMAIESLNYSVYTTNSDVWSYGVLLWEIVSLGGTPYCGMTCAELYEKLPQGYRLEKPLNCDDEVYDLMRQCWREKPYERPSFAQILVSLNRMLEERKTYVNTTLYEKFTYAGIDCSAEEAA
Sequence of BDNF/NT-3 growth factors receptor (Homo sapiens) (Q16620 32-822 limits assumed): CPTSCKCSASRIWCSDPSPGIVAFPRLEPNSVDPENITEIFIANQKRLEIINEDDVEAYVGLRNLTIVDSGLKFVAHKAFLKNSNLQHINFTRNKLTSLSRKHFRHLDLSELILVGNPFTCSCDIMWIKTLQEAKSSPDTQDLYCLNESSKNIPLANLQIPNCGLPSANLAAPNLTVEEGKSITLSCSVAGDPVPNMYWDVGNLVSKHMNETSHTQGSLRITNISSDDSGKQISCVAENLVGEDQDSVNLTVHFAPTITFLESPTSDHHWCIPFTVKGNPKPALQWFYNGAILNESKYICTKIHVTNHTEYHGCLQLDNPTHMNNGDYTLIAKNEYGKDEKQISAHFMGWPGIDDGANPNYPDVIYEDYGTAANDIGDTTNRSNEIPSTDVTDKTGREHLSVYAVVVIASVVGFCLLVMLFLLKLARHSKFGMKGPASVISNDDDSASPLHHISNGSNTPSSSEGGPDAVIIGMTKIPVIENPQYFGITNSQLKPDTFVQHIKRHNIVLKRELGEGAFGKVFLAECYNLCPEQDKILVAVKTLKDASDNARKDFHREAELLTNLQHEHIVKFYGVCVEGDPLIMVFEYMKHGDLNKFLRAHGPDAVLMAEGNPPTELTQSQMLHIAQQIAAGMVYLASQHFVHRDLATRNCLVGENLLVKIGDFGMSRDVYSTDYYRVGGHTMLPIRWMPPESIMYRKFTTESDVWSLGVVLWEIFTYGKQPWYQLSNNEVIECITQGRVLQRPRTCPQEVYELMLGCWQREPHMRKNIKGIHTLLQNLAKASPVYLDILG

For `COc1cc2ncnc(Nc3ccc(O)c(Br)c3)c2cc1OC`, the residual activity in test [1] came out at 77%; in [2] it was 63%; in test [3] it was 50%; in test [4] it was 64%; in [5] it was 73%; in [6], 83%. For the same molecule, the residual activity in test [7] turned out to be 106%; in [8] it was 81%; in test [9], 86%; in [10], 76%; in test [11], 87%; in test [12] it was 62%. Also, the residual activity in test [13] turned out to be 91%; in test [14], 76%; in test [15], 34%; in test [16], 61%; in test [17] it was 53%; in test [18] it was 82%. In addition, the residual activity in [19] is 44%; in test [20] it was 110%.

With `COc1ccc(C(=O)Nc2sc3c(c2C(N)=O)CCCC3)cc1OC`, the residual activity worked out at 92% in test [1]; 84% in test [2]; 77% in test [3]; 96% in test [4]; 80% in [5]; 103% in test [6]. Also, the residual activity was found to be 110% in [7]; 72% in test [8]; 95% in test [9]; 87% in test [10]; 94% in test [11]; 75% in test [12]. For the same molecule, the residual activity in test [13] is 85%; in [14], 89%; in test [15] it was 86%; in test [16] it was 79%; in [17], 59%; in test [18] it was 58%. Also, the residual activity in test [19] is 76%; in test [20], 70%.

On to `Cc1nc(-c2ccccc2)c(-c2ccncc2)o1`, for which the residual activity in test [1] amounted to 113%; in [2], 94%; in test [3], 81%; in test [4] it was 85%; in [5] it was 103%; in test [6] it was 102%. Further, the residual activity in test [7] came out at 102%; in test [8] it was 114%; in test [9], 106%; in test [10], 103%; in test [11], 100%; in [12], 88%. For the same molecule, the residual activity in test [13] was 98%; in [14], 103%; in [15], 42%; in test [16], 100%; in test [17] it was 122%; in test [18] it was 117%. Besides, the residual activity in test [19] stood at 95%; in test [20], 55%.

As for `N#CC(C#N)=C(N)/C(C#N)=C/c1ccc(O)cc1`, the residual activity amounted to 82% in test [2]; 75% in test [3]; 97% in [4]; 91% in test [5]; 100% in test [6]; 100% in test [9]. In addition, the residual activity was 95% in test [10]; 98% in test [11]; 96% in test [12]; 90% in test [14]; 88% in test [15]; 84% in [16]. The residual activity in [17] amounted to 74%; in test [18] it was 121%; in test [19], 119%; in [20], 99%.
